According to the supplement of paper PMC10849652:
The full data set covers some 8,800 targets. This sample favours those with a hit. About 0.5% of all pairs of compound and target were hits.

Experiments:
Test in all cases: log2 fold change, soluble protein after heating vs DMSO (PISA); higher = thermal stabilisation; K562 lysate, 10 uM; active = over 0.2 and 3.5 SD of the protein, either way, in both replicates (recomputed)
erlotinib = compound: C#Cc1cccc(Nc2ncnc3cc(OCCOC)c(OCCOC)cc23)c1 [erlotinib]
Method in brief: (§1)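 Values give the log-two fold change in thermal stability against solvent controls, from duplicates. Crude K562 extract at 1 mg/mL protein, made by dounce homogenisation in PBS pH 7.4 with 1 mM MgCl2, was treated with 10 μM compound for 30 min. After 3 min heating across 48°C-58°C, aliquots were pooled, adjusted to 0.5% NP-40 at 4°C and centrifuged at 21,000xg for 90 min. The supernatant was measured by TMTpro 16plex LC-MS/MS with channel sums equalised.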

[1] = compound: C/C(=N\NC(=O)C1=CC(=CC=C1)S(=O)(=O)N2CCOCC2)/C3=C(C=CC(=C3)Cl)O
Method in brief: as §1

[2] = compound: C1=CC(=CC=C1C2=NC3=C(N2)C=C(C=C3)C(=O)N)OC4=CC=C(C=C4)Cl
Method in brief: as §1

[3] = compound: C1=CC2=C(C=CC(=C2)/C=C\3/C(=O)NC(=NCC4=CC=CS4)S3)N=C1
Method in brief: as §1

[4] = compound: C1=CC2=NC=CN=C2C=C1/C=C/3\C(=O)NC(=O)S3
Method in brief: as §1

[5] = compound: C1=CC=C(C=C1)C2=NC(=C(N2)C3=CC=NC=C3)C4=CC(=C(C=C4)Cl)O
Method in brief: as §1

[6] = compound: C1=CC=C2C(=C1)C3=NNC4=CC=CC(=C43)C2=O
Method in brief: as §1

[7] = compound: C1CCN(C1)C(=O)NC2=CC=CC(=C2)NC3=NC=C(C(=N3)NCCC4=CN=CN4)Br
Method in brief: as §1

[8] = compound: C1CN(CCC1(CC2=CC=C(C=C2)Cl)N)C3=NC=NC4=C3C=CN4
Method in brief: as §1

IRAK-1-4 Inhibitor I = compound: C1COCCN1CCN2C3=CC=CC=C3N=C2NC(=O)C4=CC(=CC=C4)[N+](=O)[O-] [IRAK-1-4 Inhibitor I]
Method in brief: as §1

ibrutinib = compound: C=CC(=O)N1CCC[C@@H](n2nc(-c3ccc(Oc4ccccc4)cc3)c3c(N)ncnc32)C1 [ibrutinib]
Method in brief: as §1

[9] = compound: CC(=O)c1cnc2ccc(-c3cc(Cl)c(O)c(Cl)c3)nc2c1N[C@H]1CC[C@H](CN(C)C)CC1
Method in brief: as §1

ralimetinib = compound: CC(C)(C)Cn1c(N)nc2ccc(-c3[nH]c(C(C)(C)C)nc3-c3ccc(F)cc3)nc21 [ralimetinib]
Method in brief: as §1

[10] = compound: CC(C)(O)CC(=O)NCCn1ccc2ncnc(Nc3ccc(Oc4cccc(C(F)(F)F)c4)c(Cl)c3)c21
Method in brief: as §1

[11] = compound: CC(C)C1=C2N=C(C=C(N2N=C1)NCC3=CC=CC=C3)NCCCCCCN
Method in brief: as §1

[12] = compound: CC1=C(C(CC(=O)N1)C2=CC=C(C=C2)C(F)(F)F)C(=O)NC3=C(C=C4C(=C3)C=NN4)F
Method in brief: as §1

[13] = compound: CC1=C(C2=C(C=C1)C(=O)C3=CC=CC=C3N2CCCN)C
Method in brief: as §1

[14] = compound: CC1=C(C=C(C=C1)NC(=O)C2=CC(=CC=C2)C(C)(C)C#N)NC3=CC4=C(C=C3)N=CN(C4=O)C
Method in brief: as §1

[15] = compound: CC1=C(C=C(C=C1)NC(=O)C2=CC(=CC=C2)N(C)C)NC(=O)C3=CC=C(C=C3)O
Method in brief: as §1

[16] = compound: CC1=CC=C(C=C1)SC2=C3C=C(SC3=CN=C2)C(=O)N
Method in brief: as §1

Measured: log2 fold change

FKBP1A (UniProt P62942)
Chain of UniProt P62942 (P62942 whole entry, looked up): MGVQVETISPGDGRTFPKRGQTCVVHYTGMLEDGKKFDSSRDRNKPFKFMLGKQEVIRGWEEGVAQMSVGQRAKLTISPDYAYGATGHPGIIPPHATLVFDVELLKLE
inactive: erlotinib -0.024 | [1] 0.063 | [2] 0.015 | [3] -0.061 | [4] 0 | [5] 0.024 | [6] 0.091 | [7] -0.044 | [8] 0.062 | IRAK-1-4 Inhibitor I 0.071 | ibrutinib 0.083 | [9] -0.103 | ralimetinib 0.188 | [10] -0.054 | [11] 0.049 | [12] -0.022 | [13] -0.013 | [14] 0.084 | [15] 0.018 | [16] 0.187

EIF2B4 isoform 2 (UniProt Q9UI10)
inactive: erlotinib 0.031 | [1] 0.027 | [2] 0.008 | [3] 0.041 | [4] 0.009 | [5] 0.013 | [6] -0.04 | [7] -0.006 | [8] -0.008 | IRAK-1-4 Inhibitor I 0.03 | ibrutinib 0.011 | [9] 0.011 | ralimetinib 0.009 | [10] -0.005 | [11] -0.036 | [12] -0.004 | [13] -0.036 | [14] 0.001 | [15] -0.005 | [16] 0.04

EP400 isoform 5 (UniProt Q96L91)
Chain of UniProt Q96L91 (Q96L91 whole entry, looked up): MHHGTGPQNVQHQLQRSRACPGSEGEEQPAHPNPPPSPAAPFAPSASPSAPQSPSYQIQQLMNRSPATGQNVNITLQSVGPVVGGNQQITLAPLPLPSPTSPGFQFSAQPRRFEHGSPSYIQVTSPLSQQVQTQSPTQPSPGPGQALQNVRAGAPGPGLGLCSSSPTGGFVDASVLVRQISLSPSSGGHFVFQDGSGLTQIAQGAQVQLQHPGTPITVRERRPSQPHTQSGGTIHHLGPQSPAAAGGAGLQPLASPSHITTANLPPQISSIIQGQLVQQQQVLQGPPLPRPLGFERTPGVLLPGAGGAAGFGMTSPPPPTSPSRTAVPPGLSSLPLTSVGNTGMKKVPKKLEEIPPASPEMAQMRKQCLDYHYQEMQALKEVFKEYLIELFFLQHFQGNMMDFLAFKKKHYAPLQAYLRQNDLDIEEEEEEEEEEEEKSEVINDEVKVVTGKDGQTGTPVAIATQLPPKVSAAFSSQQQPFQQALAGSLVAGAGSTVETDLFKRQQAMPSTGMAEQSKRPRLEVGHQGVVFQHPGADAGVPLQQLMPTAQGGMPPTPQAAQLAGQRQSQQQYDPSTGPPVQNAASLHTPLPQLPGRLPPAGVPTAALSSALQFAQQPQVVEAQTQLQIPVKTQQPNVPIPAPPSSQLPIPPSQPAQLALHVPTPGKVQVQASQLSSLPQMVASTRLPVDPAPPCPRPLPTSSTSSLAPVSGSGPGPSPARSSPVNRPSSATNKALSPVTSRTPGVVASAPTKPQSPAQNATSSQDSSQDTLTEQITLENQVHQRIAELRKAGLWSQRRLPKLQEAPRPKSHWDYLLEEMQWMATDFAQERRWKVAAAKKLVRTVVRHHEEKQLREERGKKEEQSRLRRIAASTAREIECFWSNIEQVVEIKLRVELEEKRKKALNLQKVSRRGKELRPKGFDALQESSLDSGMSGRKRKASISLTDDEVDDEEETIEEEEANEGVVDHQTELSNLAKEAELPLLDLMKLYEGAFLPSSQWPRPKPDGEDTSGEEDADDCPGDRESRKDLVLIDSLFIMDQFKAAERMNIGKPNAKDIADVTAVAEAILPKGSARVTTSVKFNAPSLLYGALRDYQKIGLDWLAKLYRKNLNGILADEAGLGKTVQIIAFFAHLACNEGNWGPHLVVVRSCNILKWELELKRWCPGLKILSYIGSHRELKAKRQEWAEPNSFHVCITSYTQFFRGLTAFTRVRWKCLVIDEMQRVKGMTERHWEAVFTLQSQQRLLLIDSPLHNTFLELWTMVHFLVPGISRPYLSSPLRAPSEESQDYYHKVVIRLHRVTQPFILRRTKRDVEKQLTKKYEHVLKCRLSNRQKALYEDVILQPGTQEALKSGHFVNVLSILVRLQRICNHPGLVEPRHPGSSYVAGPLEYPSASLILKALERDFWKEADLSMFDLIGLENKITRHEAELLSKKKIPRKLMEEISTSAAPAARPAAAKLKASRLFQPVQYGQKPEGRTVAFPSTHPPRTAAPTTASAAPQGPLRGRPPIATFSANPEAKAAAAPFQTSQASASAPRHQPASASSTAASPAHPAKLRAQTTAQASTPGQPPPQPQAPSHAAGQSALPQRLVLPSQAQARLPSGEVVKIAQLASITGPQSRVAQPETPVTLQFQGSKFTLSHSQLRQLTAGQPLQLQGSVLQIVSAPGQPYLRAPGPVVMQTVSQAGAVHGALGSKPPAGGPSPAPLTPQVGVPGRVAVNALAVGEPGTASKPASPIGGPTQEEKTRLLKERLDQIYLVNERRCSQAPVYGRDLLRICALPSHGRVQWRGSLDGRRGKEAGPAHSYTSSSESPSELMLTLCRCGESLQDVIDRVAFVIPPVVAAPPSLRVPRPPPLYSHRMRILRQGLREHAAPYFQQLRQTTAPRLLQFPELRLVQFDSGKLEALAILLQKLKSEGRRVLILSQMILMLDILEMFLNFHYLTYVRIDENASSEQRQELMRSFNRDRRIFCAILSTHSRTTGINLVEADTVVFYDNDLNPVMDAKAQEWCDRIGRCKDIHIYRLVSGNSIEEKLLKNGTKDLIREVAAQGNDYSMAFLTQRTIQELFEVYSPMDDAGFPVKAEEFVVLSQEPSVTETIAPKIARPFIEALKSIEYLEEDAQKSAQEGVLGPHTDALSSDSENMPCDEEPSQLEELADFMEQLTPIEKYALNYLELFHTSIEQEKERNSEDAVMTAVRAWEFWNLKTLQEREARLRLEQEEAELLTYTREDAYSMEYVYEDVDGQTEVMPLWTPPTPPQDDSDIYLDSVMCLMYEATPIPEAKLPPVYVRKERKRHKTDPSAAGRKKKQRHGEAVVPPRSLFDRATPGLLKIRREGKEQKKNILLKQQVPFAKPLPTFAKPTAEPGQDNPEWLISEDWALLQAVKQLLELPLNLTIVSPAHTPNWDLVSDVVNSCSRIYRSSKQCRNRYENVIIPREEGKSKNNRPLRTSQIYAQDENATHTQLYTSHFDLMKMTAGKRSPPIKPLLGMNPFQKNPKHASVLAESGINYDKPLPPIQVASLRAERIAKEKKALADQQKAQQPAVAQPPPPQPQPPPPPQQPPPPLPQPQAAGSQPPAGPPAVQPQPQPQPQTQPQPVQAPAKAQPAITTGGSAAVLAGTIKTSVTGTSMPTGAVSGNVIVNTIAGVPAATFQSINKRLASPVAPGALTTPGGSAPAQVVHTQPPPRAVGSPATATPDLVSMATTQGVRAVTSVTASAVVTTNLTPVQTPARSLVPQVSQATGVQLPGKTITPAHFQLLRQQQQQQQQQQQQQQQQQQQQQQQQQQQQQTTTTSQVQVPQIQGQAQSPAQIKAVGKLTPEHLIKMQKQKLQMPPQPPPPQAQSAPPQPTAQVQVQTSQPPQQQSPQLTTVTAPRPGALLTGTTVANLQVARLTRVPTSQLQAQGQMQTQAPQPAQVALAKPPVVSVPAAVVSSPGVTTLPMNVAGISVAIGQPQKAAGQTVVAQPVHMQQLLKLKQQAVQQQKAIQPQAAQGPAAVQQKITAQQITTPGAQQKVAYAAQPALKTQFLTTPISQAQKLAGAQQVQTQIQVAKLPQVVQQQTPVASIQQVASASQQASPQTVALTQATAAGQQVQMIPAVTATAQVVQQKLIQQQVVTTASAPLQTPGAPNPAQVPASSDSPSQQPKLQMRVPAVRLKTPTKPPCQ
inactive: erlotinib 0.045 | [1] 0.01 | [2] -0.007 | [3] -0.023 | [4] -0.042 | [5] -0.003 | [6] -0.074 | [7] -0.027 | [8] -0.023 | IRAK-1-4 Inhibitor I -0.005 | ibrutinib -0.061 | [9] -0.018 | ralimetinib 0.02 | [10] -0.033 | [11] -0.027 | [12] 0.047 | [13] -0.014 | [14] 0.016 | [15] 0.035 | [16] 0.041

FAM83D (UniProt Q9H4H8)
Chain of UniProt Q9H4H8 (Q9H4H8 whole entry, looked up): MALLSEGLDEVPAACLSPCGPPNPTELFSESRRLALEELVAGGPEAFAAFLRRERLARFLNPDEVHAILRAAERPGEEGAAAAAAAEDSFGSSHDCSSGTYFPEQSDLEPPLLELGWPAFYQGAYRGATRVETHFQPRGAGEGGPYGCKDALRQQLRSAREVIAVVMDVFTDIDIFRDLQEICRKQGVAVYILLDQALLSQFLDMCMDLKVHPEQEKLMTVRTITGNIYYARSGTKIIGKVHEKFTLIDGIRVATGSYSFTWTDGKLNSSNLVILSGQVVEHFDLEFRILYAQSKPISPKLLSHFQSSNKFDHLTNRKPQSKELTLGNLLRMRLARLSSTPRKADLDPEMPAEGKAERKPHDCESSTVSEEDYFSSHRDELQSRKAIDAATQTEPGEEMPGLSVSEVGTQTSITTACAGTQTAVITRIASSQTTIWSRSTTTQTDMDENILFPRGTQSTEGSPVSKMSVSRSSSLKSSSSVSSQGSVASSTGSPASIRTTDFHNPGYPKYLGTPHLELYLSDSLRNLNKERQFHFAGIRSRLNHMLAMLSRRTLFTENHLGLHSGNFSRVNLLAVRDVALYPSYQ
inactive: erlotinib 0.033 | [1] 0.013 | [2] -0.049 | [3] 0.006 | [4] 0 | [5] -0.009 | [6] -0.003 | [7] -0.005 | [8] -0.004 | IRAK-1-4 Inhibitor I 0.019 | ibrutinib 0.028 | [9] 0.031 | ralimetinib 0.041 | [10] -0.018 | [11] 0.013 | [12] 0.038 | [13] -0.098 | [14] -0.032 | [15] 0.031 | [16] 0.017

FAM118A (UniProt Q9NWS6)
inactive: erlotinib 0.03 | [1] -0.03 | [2] -0.016 | [3] 0.022 | [4] 0.029 | [5] 0.012 | [6] -0.006 | [7] 0.021 | [8] 0.048 | IRAK-1-4 Inhibitor I 0.051 | ibrutinib -0.024 | [9] 0.01 | ralimetinib 0.041 | [10] -0.052 | [11] -0.01 | [12] -0.004 | [13] -0.052 | [14] 0.015 | [15] 0.014 | [16] -0.004

FYB1 isoform 3 (UniProt O15117)
inactive: erlotinib -0.019 | [1] -0.043 | [2] -0.003 | [3] -0.073 | [4] 0.009 | [5] 0.015 | [6] -0.025 | [7] -0.012 | [8] 0.028 | IRAK-1-4 Inhibitor I 0.024 | ibrutinib -0.008 | [9] -0.01 | ralimetinib -0.022 | [10] -0.008 | [11] 0.005 | [12] -0.017 | [13] -0.042 | [14] 0.059 | [15] 0.008 | [16] -0.013

GDPD1 (UniProt Q8N9F7)
inactive: erlotinib -0.037 | [1] 0.248 | [2] -0.112 | [3] 0.001 | [4] -0.041 | [5] 0.011 | [6] -0.024 | [7] 0.032 | [8] 0.086 | IRAK-1-4 Inhibitor I 0.038 | ibrutinib 0.039 | [9] -0.058 | ralimetinib 0.06 | [10] -0.137 | [11] 0.047 | [12] -0.032 | [13] -0.001 | [14] 0.055 | [15] 0.024 | [16] -0.063

ENO1 isoform 2 (UniProt P06733)
inactive: erlotinib -0.02 | [1] -0.039 | [2] -0.035 | [3] -0.021 | [4] -0.016 | [5] -0.003 | [6] -0.066 | [7] -0.033 | [8] 0.027 | IRAK-1-4 Inhibitor I 0.015 | ibrutinib -0.043 | [9] 0.008 | ralimetinib 0.02 | [10] -0.07 | [11] 0.028 | [12] -0.009 | [13] -0.013 | [14] 0.023 | [15] -0.002 | [16] -0.015

EXOC3 (UniProt O60645)
Chain of UniProt O60645 (O60645 whole entry, looked up): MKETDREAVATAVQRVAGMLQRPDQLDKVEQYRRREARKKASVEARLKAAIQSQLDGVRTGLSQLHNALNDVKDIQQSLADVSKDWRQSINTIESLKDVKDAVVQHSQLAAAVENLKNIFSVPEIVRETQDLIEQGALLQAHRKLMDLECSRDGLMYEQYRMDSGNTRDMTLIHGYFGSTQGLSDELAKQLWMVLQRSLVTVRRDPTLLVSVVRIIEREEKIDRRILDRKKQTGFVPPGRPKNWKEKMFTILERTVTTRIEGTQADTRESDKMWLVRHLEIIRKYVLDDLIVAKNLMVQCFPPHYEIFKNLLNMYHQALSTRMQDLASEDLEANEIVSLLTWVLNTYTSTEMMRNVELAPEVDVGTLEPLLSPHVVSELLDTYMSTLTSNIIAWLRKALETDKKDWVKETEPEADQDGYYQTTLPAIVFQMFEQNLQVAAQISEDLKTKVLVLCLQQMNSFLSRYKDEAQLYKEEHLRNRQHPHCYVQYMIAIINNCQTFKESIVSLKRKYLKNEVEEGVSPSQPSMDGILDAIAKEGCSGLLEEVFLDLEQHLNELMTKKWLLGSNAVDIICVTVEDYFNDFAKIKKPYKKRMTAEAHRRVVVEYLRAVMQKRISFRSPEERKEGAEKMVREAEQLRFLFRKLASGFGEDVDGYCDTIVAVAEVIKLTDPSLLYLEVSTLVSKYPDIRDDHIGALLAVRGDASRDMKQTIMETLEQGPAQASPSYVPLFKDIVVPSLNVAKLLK
inactive: erlotinib 0.033 | [1] 0.027 | [2] 0.006 | [3] 0.033 | [4] 0.039 | [5] 0.011 | [6] -0.04 | [7] 0.018 | [8] -0.001 | IRAK-1-4 Inhibitor I 0.013 | ibrutinib -0.029 | [9] -0.012 | ralimetinib 0.025 | [10] 0.048 | [11] 0.025 | [12] 0 | [13] -0.042 | [14] 0.037 | [15] 0.067 | [16] 0.004

FREM2 (UniProt Q5SZK8)
inactive: erlotinib 0.015 | [1] -0.095 | [2] -0.109 | [3] -0.065 | [4] 0.047 | [5] 0.008 | [6] -0.051 | [7] -0.02 | [8] -0.021 | IRAK-1-4 Inhibitor I 0.009 | ibrutinib -0.062 | [9] 0.024 | ralimetinib -0.014 | [10] -0.042 | [11] -0.024 | [12] -0.06 | [13] -0.01 | [14] 0.079 | [15] 0.035 | [16] -0.073

GFPT1 (UniProt Q06210)
inactive: erlotinib 0.031 | [1] -0.008 | [2] 0.003 | [3] 0.013 | [4] -0.008 | [5] 0.001 | [6] -0.014 | [7] -0.021 | [8] 0.008 | IRAK-1-4 Inhibitor I 0.006 | ibrutinib 0.014 | [9] -0.014 | ralimetinib 0.002 | [10] -0.024 | [11] 0.022 | [12] -0.015 | [13] 0.012 | [14] 0.009 | [15] 0.014 | [16] 0.01

ESYT2 (UniProt H7BXI1)
inactive: erlotinib -0.056 | [1] 0.037 | [2] -0.017 | [3] 0.042 | [4] -0.025 | [5] -0.022 | [6] -0.076 | [7] -0.005 | [8] -0.008 | IRAK-1-4 Inhibitor I 0.019 | ibrutinib 0.035 | [9] -0.022 | ralimetinib 0.003 | [10] -0.039 | [11] -0.04 | [12] 0.046 | [13] 0.05 | [14] 0.015 | [15] -0.025 | [16] -0.044

FADS1, A0A0A0MR51
inactive: erlotinib -0.006 | [1] -0.033 | [2] -0.008 | [3] 0.085 | [4] -0.026 | [5] -0.012 | [6] 0.05 | [7] -0.002 | [8] -0.064 | IRAK-1-4 Inhibitor I -0.026 | ibrutinib 0.011 | [9] 0.178 | ralimetinib 0.094 | [10] 0.094 | [11] -0.003 | [12] -0.032 | [13] 0.002 | [14] 0.113 | [15] -0.08 | [16] -0.115

EPRS (UniProt P07814)
inactive: erlotinib 0.028 | [1] 0.032 | [2] -0.007 | [3] 0.01 | [4] 0.014 | [5] 0.017 | [6] -0.026 | [7] 0 | [8] -0.004 | IRAK-1-4 Inhibitor I -0.006 | ibrutinib -0.018 | [9] 0.002 | ralimetinib 0.01 | [10] 0.026 | [11] 0.02 | [12] -0.014 | [13] 0.02 | [14] -0.004 | [15] 0.046 | [16] 0.019

EFCAB14 (UniProt O75071)
Chain of UniProt O75071 (O75071 whole entry, looked up): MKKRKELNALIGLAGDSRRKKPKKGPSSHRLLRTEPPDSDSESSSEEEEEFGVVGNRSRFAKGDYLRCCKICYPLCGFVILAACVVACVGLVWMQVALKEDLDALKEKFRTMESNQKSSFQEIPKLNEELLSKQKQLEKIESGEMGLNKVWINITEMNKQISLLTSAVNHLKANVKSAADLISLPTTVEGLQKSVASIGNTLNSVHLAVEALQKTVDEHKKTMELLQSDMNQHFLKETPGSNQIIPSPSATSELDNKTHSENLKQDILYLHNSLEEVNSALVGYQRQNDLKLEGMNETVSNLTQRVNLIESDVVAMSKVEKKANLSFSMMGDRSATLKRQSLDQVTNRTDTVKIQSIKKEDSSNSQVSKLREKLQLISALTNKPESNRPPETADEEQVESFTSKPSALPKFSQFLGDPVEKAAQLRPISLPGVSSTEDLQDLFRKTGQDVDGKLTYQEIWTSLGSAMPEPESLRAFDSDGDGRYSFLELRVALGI
inactive: erlotinib 0.019 | [1] 0.115 | [2] 0.043 | [3] -0.036 | [4] -0.019 | [5] -0.042 | [6] -0.022 | [7] 0.01 | [8] 0.042 | IRAK-1-4 Inhibitor I 0.011 | ibrutinib 0.026 | [9] 0.015 | ralimetinib 0.055 | [10] -0.075 | [11] -0.045 | [12] 0.077 | [13] 0.02 | [14] 0.011 | [15] 0.016 | [16] 0.012

GCN1 (UniProt Q92616)
inactive: erlotinib 0.048 | [1] 0.066 | [2] -0.086 | [3] 0.022 | [4] 0.054 | [5] 0.026 | [6] -0.016 | [7] -0.008 | [8] 0.003 | IRAK-1-4 Inhibitor I 0.008 | ibrutinib 0.016 | [9] 0.008 | ralimetinib 0.064 | [10] 0.028 | [11] -0.031 | [12] -0.016 | [13] -0.01 | [14] 0.008 | [15] 0.075 | [16] 0.026
